Assay [1] has as its system MCC-13. The assay is described as follows: qHTS assay to identify novel small-molecules to repurpose for Merkel cell carcinoma treatment (AID 1296009). Also: nearly all actives have a fitted effect of over 60% in size. Also: potency is read from the fitted curve at half-maximal effect. The conditions noted are these: MCC and control cell lines, CellTiter-Glo viability, 72 h; series mostly up to 46 µM. In short, it runs like this:
(§1)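 CellTiter-Glo luminescence after 72 hr compound exposure at 37 degree celsius gave cell viability. Libraries NPC and MIPE were run as 8- and 11-point dose responses; RLUs normalized to DMSO (negative) and no-cell (cytotoxicity) controls.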
(In qHTS, concentration-response curves come from the screen itself.)

Assay [2] relates to MCC-26. The assay is described as above. The conditions noted are these: MCC and control cell lines, CellTiter-Glo viability, 72 h; series mostly up to 46 µM. An outline of the steps:
as §1
On the technique in general: In ATP-based viability assays light output follows the ATP content of the culture.

Assay [3] deals with MKL-1. The assay is described as above. The settings on record: MCC and control cell lines, CellTiter-Glo viability, 72 h; series mostly up to 46 µM. In short, it runs like this:
as §1

The test system of assay [4] is UISO. The description is as above. The settings on record: MCC and control cell lines, CellTiter-Glo viability, 72 h; series mostly up to 46 µM. An outline of the steps: as §1
The subject of assay [5] is WaGa. Described as above. The conditions noted are these: MCC and control cell lines, CellTiter-Glo viability, 72 h; series mostly up to 46 µM. An outline of the steps:
as §1

Assay [6] concerns NIH3T3. The assay is described as above. The conditions noted are these: MCC and control cell lines, CellTiter-Glo viability, 72 h; at 44.8 µM (top of the series) unless noted. In short, it runs like this:
as §1

Assay [7] concerns C33A. The assay is described as follows: Primary qHTS to identify gynecologic anti-cancer compounds using libraries of approved drugs and bioactive compounds (AID 1345084). Also: nearly all actives have a fitted effect of over 55% in size. Also: potency is read from the fitted curve at half-maximal effect. The settings on record: Gynecologic cancer cell panel viability, ATPlite luminescence, 48 h; series mostly up to 57.5 µM. In short, it runs like this:
(§2)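 Cells, 1,000 per well, plated 16 h, then exposed 48 h at 37 C to compounds. Viability by ATPlite luminescence after 15 min at room temperature.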

The test system of assay [8] is CAOV3. The assay is described as above. The conditions noted are these: Gynecologic cancer cell panel viability, ATPlite luminescence, 48 h; series mostly up to 57.5 µM. In short, it runs like this:
as §2

Assay [9] relates to CASKI. Described as above. The conditions noted are these: Gynecologic cancer cell panel viability, ATPlite luminescence, 48 h; series mostly up to 57.5 µM. An outline of the steps:
as §2

For assay [10], the system named is Es-2. Described as above. The settings on record: Gynecologic cancer cell panel viability, ATPlite luminescence, 48 h; series mostly up to 57.5 µM. An outline of the steps:
as §2

Assay [11] concerns HeLa. Described as above. The settings on record: Gynecologic cancer cell panel viability, ATPlite luminescence, 48 h; series mostly up to 57.5 µM. An outline of the steps:
as §2

Assay [12] has as its system Hek293T. The description is as above. The settings on record: Gynecologic cancer cell panel viability, ATPlite luminescence, 48 h, control line for the selectivity index; series mostly up to 57.5 µM. An outline of the steps: as §2
In assay [13] the test system is JEG-3. The description is as above. The settings on record: Gynecologic cancer cell panel viability, ATPlite luminescence, 48 h; series mostly up to 57.5 µM. An outline of the steps: as §2
Assay [14] relates to OV90. The description is as above. The conditions noted are these: Gynecologic cancer cell panel viability, ATPlite luminescence, 48 h; series mostly up to 57.5 µM. An outline of the steps:
as §2

For assay [15], the system named is PA-1. Described as above. The conditions noted are these: Gynecologic cancer cell panel viability, ATPlite luminescence, 48 h; series mostly up to 57.5 µM. In short, it runs like this: as §2
The subject of assay [16] is SKOV3. The assay is described as above. The settings on record: Gynecologic cancer cell panel viability, ATPlite luminescence, 48 h; series mostly up to 57.5 µM. An outline of the steps: as §2
In assay [17] the test system is Tov-21-G. Described as above. The conditions noted are these: Gynecologic cancer cell panel viability, ATPlite luminescence, 48 h; series mostly up to 57.5 µM. An outline of the steps: as §2
The subject of assay [18] is Tov112D. The description is as above. The conditions noted are these: Gynecologic cancer cell panel viability, ATPlite luminescence, 48 h; series mostly up to 57.5 µM. An outline of the steps:
as §2

Assay [19] in a line: Drug repurposing screens with cells derived from glioblastoma tumor samples (AID 1345199). Also: nearly all actives have a fitted effect of over 40% in size. The settings on record: GBM patient neurospheres viability, ATP luminescence, 48 h; Potency: tumour line A unless noted; series mostly up to 45.9 µM. In short, it runs like this: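 Primary testing used CD133+ neurospheres from four GBM patients, seven concentrations, 48 h exposure and ATP-based viability; confirmation added three slower-growing patient lines.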

Assay [20] has as its system MKL-2. The assay is described as follows: qHTS assay to identify novel small-molecules to repurpose for Merkel cell carcinoma treatment (AID 1296009). Also: nearly all actives have a fitted effect of over 60% in size. Also: potency is read from the fitted curve at half-maximal effect. The conditions noted are these: MCC and control cell lines, CellTiter-Glo viability, 72 h; series mostly up to 46 µM. An outline of the steps:
as §1

Inconclusive results are not listed. Calls of active or inactive are those of the source. Calls follow the shape of the dose curve; as a rule, active = well fitted curve in the direction sought with a large enough effect; inconclusive = small, poorly fitted or top-dose-only effect, or another doubt; inactive = no such curve, though single readings can be large; an effect the other way counts as inactive or inconclusive.

`C=C1C[C@H]2[C@H]3CCC(=O)[C@@]3(C)CC[C@@H]2[C@@]2(C)C=CC(=O)C=C12`: the Potency entry in [1], in [2], in assay [3] and in assay [4] was “inactive” in each case.
Take `CC[C@@H]1[C@@H](C)O[C@@](O)([C@@H](C)[C@H](O)[C@H](C)[C@H]2OC(=O)C=CC=C[C@@H](C)[C@@H]([C@@H](C)[C@@H](O)[C@H](C)[C@@]3(O)C[C@H](O[C@H]4C[C@H](O)[C@H](O)[C@H](C)O4)[C@H](CC)[C@@H](C)O3)OC(=O)C=CC=C[C@@H]2C)C[C@H]1O[C@H]1C[C@H](O)[C@H](O)[C@H](C)O1`: the Potency was 16.6 µM (active) in assay [1]; 8.33 µM (active) in [2]; 14.8 µM (active) in assay [3]; 8.33 µM (active) in assay [4]; 2.64 µM (active) in assay [5].
Regarding `CN1CCN(c2ccc([N+](=O)[O-])c3no[n+]([O-])c23)CC1`, the Potency entry in [1], in assay [2], in assay [3], in [4], in assay [7] and in [8] was “inactive” each time. Also, the Potency entry in assay [9], in [10], in assay [11], in assay [12], in assay [13] and in [14] was “inactive” in each case. In addition, the Potency entry in assay [15], in [16], in assay [17] and in assay [18] was “inactive” throughout. Moreover, the molecule was classed as inactive in assay [6].
As for `COc1ccc2c(c1)CN(C)CC2c1ccc(Cl)c(Cl)c1` (stereo not given), the Potency result in assay [1], in assay [2], in assay [3], in assay [4] and in assay [5] was “inactive” each time.
As to `Cc1c(C(=O)Nc2cccc(C(F)(F)F)c2)cc(-c2ccccc2)n1CCCN1CCOCC1`, the Potency result in assay [1], in assay [2], in assay [3], in assay [7], in assay [8] and in assay [10] was “inactive” in each case. Also, the Potency result in [11], in assay [12], in assay [13], in [14], in assay [15] and in [16] was “inactive” each time. The Potency entry in assay [17] and in assay [18] was “inactive” each time.
Regarding `Nc1ccc(N=Nc2ccccc2)cc1`, the Potency result in assay [1], in assay [2], in assay [3] and in [19] was “inactive” throughout. In addition, the Potency in assay [14] was 39.8 µM (active).
Regarding `CCO/N=C(\CC)C1=C(O)CC(c2c(C)cc(C)cc2C)CC1=O` (stereo not given), the Potency entry in assay [1], in assay [2], in [3], in assay [4], in [7] and in assay [9] was “inactive” throughout. The Potency result in [10], in assay [11], in assay [12], in assay [14], in assay [15] and in assay [16] was “inactive” throughout. The Potency result in assay [17], in assay [18] and in assay [19] was “inactive” in each case.
In the case of `CC(C)Oc1cccc(NC(=O)c2ccccc2C(F)(F)F)c1`, the Potency result in assay [1], in [2], in [3], in assay [9] and in assay [13] was “inactive” throughout. Moreover, the values for the Potency in assay [5] and in [14] were 38.6 µM (active) and 31.6 µM (active), respectively.
Take `O=[N+]([O-])c1c2ccccc2cc2ccccc12`: the Potency result in assay [1], in assay [2], in assay [7], in [9], in [10] and in [12] was “inactive” throughout. Further, the Potency result in [13], in [14], in assay [15], in assay [17] and in [18] was “inactive” each time. In assay [4], the Potency was 42.8 µM (active).
As for `COC[C@H]1OC(=O)c2coc3c2[C@@]1(C)C1=C(C3=O)[C@@H]2CC[C@H](O)[C@@]2(C)C[C@@H]1OC(C)=O`, the Potency entry in assay [1] and in assay [2] was “inactive” in each case. Further, the Potency in assay [20] is 8.33 µM (active); in assay [5], 10.5 µM (active).
Regarding `CC(C)(O)C(=O)Nc1ccc([N+](=O)[O-])c(C(F)(F)F)c1`, the Potency result in assay [1], in [2], in assay [3] and in [4] was “inactive” in each case. Further, the molecule was called inactive in [6].
For `CC(=O)[O][Hg][c]1ccccc1`, the Potency in assay [1] was 1.06 µM (active); in assay [2], 2.66 µM (active); in assay [20] it was 0.106 µM (active); in assay [4], 0.841 µM (active); in assay [5] it was 0.473 µM (active); in assay [7], 5.62 µM (active). Further, the Potency was 3.55 µM (active) in assay [8]; 4.47 µM (active) in assay [9]; 6.31 µM (active) in assay [10]; 14.1 µM (active) in [11]; 7.08 µM (active) in assay [12]; 5.01 µM (active) in [13]. For the same molecule, the Potency was 12.6 µM (active) in assay [14]; 3.16 µM (active) in [15]; 3.55 µM (active) in assay [16]; 2.51 µM (active) in assay [17]; 5.01 µM (active) in assay [18].
For the molecule `O=S(=O)(c1ccc(Cl)cc1)c1ccc(Cl)cc1`, the Potency result in assay [1], in assay [2], in assay [3], in assay [4], in [7] and in assay [8] was “inactive” each time. Besides, the Potency entry in assay [9], in assay [10], in [11], in assay [12], in [13] and in [15] was “inactive” each time. The Potency result in assay [17], in assay [18] and in assay [19] was “inactive” throughout.
For `C=CCC1=C(C)C(OC(=O)C2C(C=C(C)C)C2(C)C)CC1=O` (stereo not given), the Potency entry in assay [1], in assay [2], in [7], in [9], in assay [10] and in assay [11] was “inactive” each time. In addition, the Potency result in assay [12], in assay [13], in assay [14], in assay [17] and in assay [18] was “inactive” each time.
On to `C[C@@H]1O[C@@H](O[C@@H]2C=C3CC[C@@H]4[C@@H](CC[C@]5(C)[C@H](c6ccc(=O)oc6)CC[C@@]45O)[C@@]3(C)CC2)[C@H](O)[C@H](O)[C@H]1O`, for which the Potency in assay [1] is 0.0372 µM (active); in assay [3] it was 0.105 µM (active); in assay [20], 0.132 µM (active); in [5] it was 0.0418 µM (active).

(Values after PubChem BioAssay (NCATS).)
